From PubChem BioAssay (EPA / NIEHS)
“And” between values parts separate entries of the source, which are not always exact repeats. Identical values can stand only once. The source made the active and inactive calls. How the source made its calls: active means hit-call score of the fitted dose curve at least 0.9, where 1 is the maximum; inactive means score below 0.9.

Test: ATG_ERE_CIS: Attagene CIS-FACTORIAL HepG2 Assay for Estrogen Response Element (ERE) (AID 2282940)
Details: HepG2 ERE cis-reporter, Attagene RNA transcript; actives raise or lower the signal
Method in brief: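 After 24 h compound treatment, RNA from transfected HepG2 cells was reverse-transcribed, reporter cDNA PCR-amplified, FAM-labelled, HpaI-cut and resolved by capillary electrophoresis. ERE-driven cis reporter transcripts reflect endogenous factors; gain or loss scored against DMSO.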

Compound	outcome	AC50
Oc1cc2ccccc2c2ccccc12	inactive	
CC(C)(C)CC(C)(C)c1ccc(O)c(-n2nc3ccccc3n2)c1	inactive	
Cc1ccc(S(=O)(=O)O)c(C)c1	inactive	
CCCCCCCCC(=O)O	inactive	
CN1CCN(c2ccccc2/C=C2\SCCN(c3ccc(Cl)c(Cl)c3)C2=O)CC1	inactive	
c1ccc2c(c1)Cc1ccccc1-2		100 µM (active)
FC(F)(I)C(F)(F)C(F)(F)C(F)(F)C(F)(F)C(F)(F)I		0.0192 µM (active)
CC(C)(C)c1ccc(O)c(C(C)(C)C)c1	inactive	
O=C(OCCOCCOC(=O)c1ccccc1)c1ccccc1	inactive	
CCCCC(CC)COC(=O)CCCCC(=O)OCC(CC)CCCC (stereo not given)	inactive	
CC(C)CCCCCCOC(=O)CCCCC(=O)OCCCCCCC(C)C	inactive	
C[C@@H]1C[C@H]2[C@@H]3CCC4=CC(=O)C=C[C@]4(C)[C@@]3(F)[C@@H](O)C[C@]2(C)[C@@]1(O)C(=O)COP(=O)(O)O	inactive	
CCCCC(CC)COC(=O)CCCCC(=O)OCc1ccccc1 (stereo not given)	inactive	
COc1ccc([N+](=O)[O-])cc1N	inactive	
CC(C)(C)c1cc(C(C)(C)C)c(O)c(C(C)(C)C)c1	inactive	
c1ccc2c(c1)ccc1ccccc12	inactive	
CCCCCCCCOC(=O)CCCCCCCCC(=O)OCCCCCCCC	inactive	

Compound	outcome	AC50
CC(C)(C)c1cccc(C(C)(C)C)c1O	inactive	
CCN(CC)CCNc1ccc(CNC=O)c2sc3ccc(OC)cc3c(=O)c12		0.722 µM (active)
CCCCC[C@H](O)CC(=O)CCc1ccc(O)c(OC)c1	inactive	
CC(=O)NC1(c2cccc(F)c2)CCN(CC[C@@]2(c3ccc(Cl)c(Cl)c3)CN(c3ccccc3)C(=O)CO2)CC1		33 µM (active)
Oc1cccc(O)c1	inactive	
CC(O)CO (stereo not given)	inactive	
CCCCCCCCCCCCN1CCCC1=O	inactive	
O=C(/C=C/c1ccc(O)cc1)CC(=O)/C=C/c1ccc(O)cc1	inactive	
COc1cc(CCC(=O)CC(=O)CCc2ccc(O)c(OC)c2)ccc1O	inactive	
O=c1c(-c2ccc(O)cc2)coc2cc(O)ccc12		410 nM (active) [middle of 4 runs]
CCCCCCCCCCCCc1ccccc1S(=O)(=O)O	inactive	
CCc1nn(C2CCCCC2)c2cc(C3(C#N)CCC(C(=O)O)CC3)ccc12 (stereo not given)		2.31 µM (active)
C=C(C)C(=O)OCCC(F)(F)C(F)(F)C(F)(F)C(F)(F)C(F)(F)C(F)(F)F		57.4 µM (active) and 150 µM (active)
CCCCOCCO		134 µM (active)
CCCOc1sc(C(=O)N2CCC(c3cc(CN)ccc3F)CC2)c(C)c1Br		2.72 µM (active)
Cc1cc(CCN2CCN(c3nsc4ccccc34)CC2)cc2c1NC(=O)CC2(C)C	inactive	
CCCCCCCCCCCCCCCS(=O)(=O)Oc1ccccc1	inactive	

Test: ATG_Ets_CIS: Attagene CIS-FACTORIAL HepG2 Assay for human Erythroblast Transformation Specific (ETS) (AID 2282941)
Details: HepG2 ETS cis-reporter transcription, actives raise or lower the signal
Method in brief: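 Cis-regulated reporter mRNA induction in HepG2 (transient transfection), 24 h exposure, RT-PCR plus capillary electrophoresis detection; DMSO serves as negative control and baseline.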

Compound	outcome	AC50
Oc1cc2ccccc2c2ccccc12	inactive	
CC(C)(C)CC(C)(C)c1ccc(O)c(-n2nc3ccccc3n2)c1	inactive	
Cc1ccc(S(=O)(=O)O)c(C)c1	inactive	
CCCCCCCCC(=O)O	inactive	
CN1CCN(c2ccccc2/C=C2\SCCN(c3ccc(Cl)c(Cl)c3)C2=O)CC1	inactive	
c1ccc2c(c1)Cc1ccccc1-2	inactive	
FC(F)(I)C(F)(F)C(F)(F)C(F)(F)C(F)(F)C(F)(F)I		18.3 µM (active)
CC(C)(C)c1ccc(O)c(C(C)(C)C)c1	inactive	
O=C(OCCOCCOC(=O)c1ccccc1)c1ccccc1	inactive	
CCCCC(CC)COC(=O)CCCCC(=O)OCC(CC)CCCC (stereo not given)	inactive	
CC(C)CCCCCCOC(=O)CCCCC(=O)OCCCCCCC(C)C	inactive	
C[C@@H]1C[C@H]2[C@@H]3CCC4=CC(=O)C=C[C@]4(C)[C@@]3(F)[C@@H](O)C[C@]2(C)[C@@]1(O)C(=O)COP(=O)(O)O	inactive	
CCCCC(CC)COC(=O)CCCCC(=O)OCc1ccccc1 (stereo not given)	inactive	
COc1ccc([N+](=O)[O-])cc1N	inactive	
CC(C)(C)c1cc(C(C)(C)C)c(O)c(C(C)(C)C)c1	inactive	
c1ccc2c(c1)ccc1ccccc12	inactive	
CCCCCCCCOC(=O)CCCCCCCCC(=O)OCCCCCCCC	inactive	
CC(C)(C)c1cccc(C(C)(C)C)c1O		166 µM (active)

Compound	outcome	AC50
CCC(C)(C)C1CCC(O)CC1 (stereo not given)	inactive	
CCN(CC)CCNc1ccc(CNC=O)c2sc3ccc(OC)cc3c(=O)c12		1.42 µM (active)
CCCCC[C@H](O)CC(=O)CCc1ccc(O)c(OC)c1	inactive	
CC(=O)NC1(c2cccc(F)c2)CCN(CC[C@@]2(c3ccc(Cl)c(Cl)c3)CN(c3ccccc3)C(=O)CO2)CC1		51.9 µM (active)
Oc1cccc(O)c1	inactive	
C#C[C@]1(O)CC[C@H]2[C@@H]3CCC4=CC(=O)CC[C@@H]4[C@H]3CC[C@@]21C	inactive	
CC(O)CO (stereo not given)	inactive	
CCCCCCCCCCCCN1CCCC1=O	inactive	
O=C(/C=C/c1ccc(O)cc1)CC(=O)/C=C/c1ccc(O)cc1	inactive	
COc1cc(CCC(=O)CC(=O)CCc2ccc(O)c(OC)c2)ccc1O	inactive	
O=c1c(-c2ccc(O)cc2)coc2cc(O)ccc12	inactive	
CCCCCCCCCCCCc1ccccc1S(=O)(=O)O	inactive	
CCc1nn(C2CCCCC2)c2cc(C3(C#N)CCC(C(=O)O)CC3)ccc12 (stereo not given)	inactive	
C=C(C)C(=O)OCCC(F)(F)C(F)(F)C(F)(F)C(F)(F)C(F)(F)C(F)(F)F	inactive	
CCCCOCCO	inactive	
CCCOc1sc(C(=O)N2CCC(c3cc(CN)ccc3F)CC2)c(C)c1Br	inactive	
Cc1cc(CCN2CCN(c3nsc4ccccc34)CC2)cc2c1NC(=O)CC2(C)C	inactive	
CCCCCCCCCCCCCCCS(=O)(=O)Oc1ccccc1	inactive	
